Assay results taken from PubChem BioAssay (NCATS).
Inconclusive results are not listed. Active and inactive are the calls of the source. The call rests on the fitted dose curve; in most records, active means well fitted inhibition curve with a large enough effect; inconclusive means small, poorly fitted or top-dose-only effect; inactive means flat fitted curve, though single readings scatter.

Target: Ubiquitin carboxyl-terminal hydrolase 1 (Homo sapiens) (UniProt O94782)
Test: Inhibitors of USP1/UAF1: Pilot qHTS (AID 504865);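 further: rhodamine fluorescence freed from ubiquitin-rhodamine substrate followed over time; top concentration of the series differs between compounds; nearly all actives have a fitted effect of over 35% in size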
Settings: purified USP1/UAF1, Ub-rhodamine cleavage fluorescence; series mostly up to 114 µM; activity change, negative = inhibition: at the top concentration
In short: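 Enzyme-free wells gave the negative control, while test wells held 1nM USP1/UAF1 preincubated with compound for 15 min at room temperature. Ub-Rho at 150nM final started the reaction, and fluorescence at 480/540 nm was recorded kinetically.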
On the % scale 0 is the no-effect control and ±100 the full control effect.

Sequence of Ubiquitin carboxyl-terminal hydrolase 1 (Homo sapiens) (O94782 whole entry, looked up): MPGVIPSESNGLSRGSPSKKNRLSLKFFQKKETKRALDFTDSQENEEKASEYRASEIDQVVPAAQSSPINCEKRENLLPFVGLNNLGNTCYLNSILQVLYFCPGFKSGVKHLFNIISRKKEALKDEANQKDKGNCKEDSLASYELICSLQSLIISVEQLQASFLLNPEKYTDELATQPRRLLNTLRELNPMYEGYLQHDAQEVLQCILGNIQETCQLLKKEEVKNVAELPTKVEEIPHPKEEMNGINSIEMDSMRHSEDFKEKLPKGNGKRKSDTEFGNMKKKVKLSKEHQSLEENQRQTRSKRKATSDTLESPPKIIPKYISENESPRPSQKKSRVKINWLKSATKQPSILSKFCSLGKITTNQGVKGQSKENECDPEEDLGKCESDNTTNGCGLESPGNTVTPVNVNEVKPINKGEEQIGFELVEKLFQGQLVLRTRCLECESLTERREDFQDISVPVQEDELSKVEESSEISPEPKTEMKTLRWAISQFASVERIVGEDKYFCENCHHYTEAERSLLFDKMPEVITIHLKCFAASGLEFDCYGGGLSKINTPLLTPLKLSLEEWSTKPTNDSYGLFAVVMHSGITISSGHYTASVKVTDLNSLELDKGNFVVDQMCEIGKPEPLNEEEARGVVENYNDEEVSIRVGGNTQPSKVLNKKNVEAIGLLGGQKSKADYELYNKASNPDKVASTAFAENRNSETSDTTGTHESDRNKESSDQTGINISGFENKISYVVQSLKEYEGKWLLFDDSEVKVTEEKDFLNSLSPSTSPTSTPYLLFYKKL

Row | SMILES | activity change, negative = inhibition
1 | N=C(N)N1CCc2ccccc2C1 | -14.7% [at 54.9 µM] (inactive)
2 | CN(C)CCOC(=O)C(c1ccccc1)C1(O)CCCC1 (stereo unspecified) | -6.25% (inactive)
3 | Cc1cccc(C)c1NC(=O)c1ccccc1C(=O)O | -8.19% (inactive)
4 | Cc1c[nH]c2ccccc12 | 0.815% (inactive)
5 | CC(=O)N[C@@H](CCC(=O)O)C(=O)O | -0.22% (inactive)
6 | O[C@@H](c1cc(C(F)(F)F)nc2c(C(F)(F)F)cccc12)[C@H]1CCCCN1 | -7.77% (inactive)
7 | OC(C#CCN1CCCC1)(c1ccccc1)c1ccccc1 | -4.67% (inactive)
8 | CC1CCc2c(N3CCC(O)CC3)c(F)cc3c(=O)c(C(=O)O)cn1c23 (stereo unspecified) | -5.21% (inactive)
9 | Cc1cccc(C)c1NC(=O)CN1CCCCCC1 | -8.59% (inactive)
10 | CN1CCN(C2=Nc3cc(F)ccc3Cc3ccccc32)CC1 | -9.72% (inactive)
11 | Cc1ccc(O)c([C@H](CCN(C(C)C)C(C)C)c2ccccc2)c1 | -5.82% (inactive)
12 | CCNC(=O)/C=C/c1cccc(Br)c1 | -9.85% (inactive)
13 | COc1ccc(CN(CCN(C)C)c2ncccn2)cc1 | -1.6% (inactive)
14 | CCc1ccc(C(=O)C(C)CN2CCCCC2)cc1 (stereo unspecified) | -12.8% (inactive)
15 | CC(=O)OCC(=O)[C@H]1CC[C@H]2[C@@H]3CCC4=CC(=O)CC[C@]4(C)[C@H]3CC[C@]12C | -3.73% (inactive)
16 | CC(=O)Oc1ccc(C)cc1 | 0.161% (inactive)
